In all, about 5,500 compounds went through this assay and about 2,000 (36%) were called active. Inconclusive results (about 18%) are left out. No stated cut-off is given here; in the data, active means normalized growth mostly below about 0.91 (no sharp cut-off); inconclusive means no clear call, values can overlap the other calls; inactive means mostly above about 0.92. The list shows a part of the results.
Assay: chemical genetic growth profiling, strain panel (AID 1159580);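 further: tested at 20 µM; growth read once vehicle control cultures reached saturation at 30 °C; 1 = growth at the plate median or of vehicle wells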
Conditions: S. cerevisiae deletion strains, growth OD
[1] = locus YAL021C, strain ccr4, stronger effect = lower value
[2] = locus YAL026C, strain drs2, stronger effect = lower value
[3] = locus YAL030W, strain snc1, stronger effect = lower value
[4] = locus YBL061C, strain skt5, stronger effect = lower value
[5] = locus YBR009C, strain hhf1, stronger effect = lower value
[6] = locus YBR023C, strain chs3, stronger effect = lower value
[7] = locus YBR171W, strain sec66, stronger effect = lower value
[8] = locus YBR231C, strain swc5, stronger effect = lower value
[9] = locus YBR279W, strain paf1, stronger effect = lower value
[10] = locus YCL011C, strain gbp2, stronger effect = lower value
[11] = locus YCL016C, strain dcc1, stronger effect = lower value
[12] = locus YCL061C, strain MRC1, stronger effect = lower value
[13] = locus YCL069W, strain vba3, stronger effect = lower value
[14] = locus YCR088W, strain abp1, stronger effect = lower value
[15] = locus YDL005C, strain med2, stronger effect = lower value
[16] = locus YDL040C, strain nat1, stronger effect = lower value
[17] = locus YDR001C, strain nth1, stronger effect = lower value
[18] = locus YDR069C, strain doa4, stronger effect = lower value
[19] = locus YDR137W, strain rgp1, stronger effect = lower value
[20] = locus YDR159W, strain sac3, stronger effect = lower value
[21] = locus YDR297W, strain sur2, stronger effect = lower value
[22] = locus YDR334W, strain swr1, stronger effect = lower value
[23] = locus YDR335W, strain msn5, stronger effect = lower value
[24] = locus YDR392W, strain spt3, stronger effect = lower value
[25] = locus YEL003W, strain gim4, stronger effect = lower value
[26] = locus YEL037C, strain rad23, stronger effect = lower value
[27] = locus YEL061C, strain CIN8 (second series), stronger effect = lower value
[28] = locus YER015W, strain faa2, stronger effect = lower value
[29] = locus YER016W, strain bim1, stronger effect = lower value
[30] = locus YER111C, strain swi4, stronger effect = lower value
[31] = locus YER155C, strain BEM2 (second series), stronger effect = lower value
[32] = locus YFR010W, strain ubp6, stronger effect = lower value
[33] = locus YGL167C, strain pmr1, stronger effect = lower value
[34] = locus YGL173C, strain kem1, stronger effect = lower value
[35] = locus YGL227W, strain vid30, stronger effect = lower value
[36] = locus YGL240W, strain doc1, stronger effect = lower value
[37] = locus YGL253W, strain hxk2, stronger effect = lower value
[38] = locus YHR013C, strain ard1, stronger effect = lower value
[39] = locus YHR027C, strain rpn1, stronger effect = lower value
[40] = locus YHR142W, strain chs7, stronger effect = lower value
[41] = locus YJL092W, strain hpr5, stronger effect = lower value
[42] = locus YJL095W, strain BCK1 (second series), stronger effect = lower value
[43] = locus YJL115W, strain asf1, stronger effect = lower value
[44] = locus YJL129C, strain trk1, stronger effect = lower value
[45] = locus YJL154C, strain vps35, stronger effect = lower value
[46] = locus YJL164C, strain tpk1, stronger effect = lower value
[47] = locus YJL166W, strain qcr8, stronger effect = lower value
[48] = locus YJL187C, strain SWE1, stronger effect = lower value
[49] = locus YKL160W, strain elf1, stronger effect = lower value
[50] = locus YKR026C, strain gcn3, stronger effect = lower value
[51] = locus YKR091W, strain srl3, stronger effect = lower value
[52] = locus YLL001W, strain dnm1, stronger effect = lower value
[53] = locus YLL026W, stronger effect = lower value
[54] = locus YLL041C, strain sdh2, stronger effect = lower value
[55] = locus YLR027C, strain aat2, stronger effect = lower value
[56] = locus YLR221C, strain rsa3, stronger effect = lower value
[57] = locus YLR258W, strain gsy2, stronger effect = lower value
[58] = locus YLR262C, strain YPT6 (second series), stronger effect = lower value
[59] = locus YLR320W, strain mms22, stronger effect = lower value
[60] = locus YLR342W, strain FKS1, stronger effect = lower value
[61] = locus YLR357W, strain rsc2, stronger effect = lower value
[62] = locus YLR370C, strain arc18, stronger effect = lower value
[63] = locus YLR384C, strain iki3, stronger effect = lower value
[64] = locus YML120C, strain ndi1, stronger effect = lower value
[65] = locus YMR058W, strain fet3, stronger effect = lower value
[66] = locus YMR125W, strain sto1, stronger effect = lower value
[67] = locus YMR129W, stronger effect = lower value
[68] = locus YMR205C, strain PFK2, stronger effect = lower value
[69] = locus YMR231W, strain pep5, stronger effect = lower value
[70] = locus YNL071W, strain lat1, stronger effect = lower value
[71] = locus YNL209W, strain ssb2, stronger effect = lower value
[72] = locus YNL248C, strain rpa49, stronger effect = lower value
[73] = locus YNL322C, strain KRE1 (second series), stronger effect = lower value
[74] = locus YNR049C, strain mso1, stronger effect = lower value
[75] = locus YOR001W, strain rrp6, stronger effect = lower value
[76] = locus YOR070C, strain gyp1, stronger effect = lower value
[77] = locus YOR080W, strain dia2, stronger effect = lower value
[78] = locus YOR083W, strain WHI5, stronger effect = lower value
[79] = locus YOR106W, strain vam3, stronger effect = lower value
[80] = locus YOR265W, strain rbl2, stronger effect = lower value
[81] = locus YOR270C, strain vph1, stronger effect = lower value
[82] = locus YOR290C, strain snf2, stronger effect = lower value
[83] = locus YPL051W, strain arl3, stronger effect = lower value
[84] = locus YPL078C, strain atp4, stronger effect = lower value
[85] = locus YPL106C, strain sse1, stronger effect = lower value
[86] = locus YPL240C, strain hsp82, stronger effect = lower value

Measured: normalized growth

COc1ccc(/C=C/C(=O)c2ccc(O)cc2O)cc1
active: [1] 0.643 | [2] 0.39 | [3] 0.477 | [4] 0.371 | [5] 0.329 | [6] 0.296 | [7] 0.736 | [8] 0.35 | [9] 0.486 | [10] 0.414 | [11] 0.398 | [12] 0.494 | [13] 0.436 | [14] 0.637 | [15] 0.412 | [16] 0.68 | [17] 0.546 | [18] 0.815 | [19] 0.218 | [20] 0.355 | locus YDR195W, strain ref2 0.69 | [21] 0.643 | [22] 0.383 | [23] 0.477 | [24] 0.107 | [25] 0.333 | [26] 0.678 | [27] 0.222 | [28] 0.496 | [29] 0.488 | [30] 0.193 | [31] 0.125 | [32] 0.661 | [33] 0.782 | [34] 0.326 | [35] 0.246 | [36] 0.349 | [37] 0.23 | [38] 0.352 | [39] 0.59 | locus YHR030C, strain SLT2, stronger effect = lower value 0.458 | locus YHR079C, strain IRE1, stronger effect = lower value 0.48 | [40] 0.175 | [41] 0.523 | [42] 0.187 | locus YJL095W, strain BCK1, stronger effect = lower value 0.423 | [43] 0.56 | [44] 0.386 | [45] 0.697 | [46] 0.324 | [47] 0.266 | [48] 0.492 | locus YJR066W, strain TOR1, stronger effect = lower value 0.439 | [49] 0.299 | [50] 0.784 | [51] 0.699 | [52] 0.528 | [53] 0.267 | [54] 0.615 | [55] 0.369 | locus YLR113W, strain HOG1, stronger effect = lower value 0.361 | [56] 0.28 | [57] 0.476 | [58] 0.221 | [59] 0.14 | [60] 0.313 | [61] 0.633 | [62] 0.619 | [63] 0.671 | [64] 0.336 | [65] 0.34 | [66] 0.205 | [67] 0.707 | [68] 0.26 | [69] 0.462 | [70] 0.0785 | locus YNL183C, strain NPR1, stronger effect = lower value 0.516 | [71] 0.661 | [72] 0.402 | [73] 0.618 | [74] 0.631 | [75] 0.444 | [76] 0.336 | [77] 0.631 | [78] 0.479 | [79] 0.38 | locus YOR231W, strain MKK1, stronger effect = lower value 0.495 | [80] 0.535 | [81] 0.161 | [82] 0.28 | [83] 0.273 | [84] 0.32 | [85] 0.458 | [86] 0.44 | locus YPL256C, strain CLN2, stronger effect = lower value 0.5

COc1ccc(C=CC(=O)c2ccc(O)cc2O)cc1OC
active: [2] 0.876 | [4] 0.811 | [5] 0.867 | [6] 0.797 | [8] 0.86 | [9] 0.879 | [19] 0.59 | locus YDR195W, strain ref2 1.16 [resistant] | [24] 0.361 | [31] 0.696 | [37] 0.862 | [38] 0.842 | [40] 0.645 | [42] 0.863 | [44] 0.818 | [46] 0.859 | [47] 0.83 | [49] 0.83 | [53] 0.914 | [55] 0.886 | [56] 0.855 | [57] 0.914 | [58] 0.65 | [59] 0.732 | [64] 0.833 | [68] 0.759 | [70] 0.666 | [75] 0.87 | [76] 0.883 | [78] 0.835 | [79] 0.814 | [81] 0.653 | [82] 0.767 | [83] 0.768 | [84] 0.828
inactive: [1] 0.908 | [3] 0.964 | [7] 0.965 | [10] 0.934 | [11] 0.936 | [12] 0.976 | [13] 0.975 | [14] 0.982 | [15] 0.983 | [16] 0.984 | [17] 0.971 | [18] 0.953 | [20] 0.893 | [21] 0.968 | [22] 0.974 | [23] 0.973 | [25] 0.936 | [26] 0.983 | [27] 0.977 | [28] 0.965 | [29] 0.979 | [30] 0.994 | [32] 0.96 | [33] 0.961 | [34] 0.972 | [35] 0.987 | [36] 0.893 | [39] 0.982 | [41] 0.972 | [43] 0.989 | [45] 0.998 | [48] 0.929 | [50] 0.976 | [51] 0.989 | [52] 0.935 | [54] 0.978 | [60] 0.96 | [61] 0.992 | [62] 0.929 | [63] 0.995 | [65] 0.908 | [66] 0.933 | [67] 0.98 | [69] 0.996 | [71] 0.958 | [72] 0.935 | [73] 0.996 | [74] 0.974 | [77] 0.991 | [80] 0.969 | [85] 0.881 | [86] 0.973
